From PubChem BioAssay
FMDV antiviral: antivirals against foot and mouth disease virus; FMDV antiviral cell-based qHTS; Potency, µM (highest dose often 57.9 µM), for the others: at the top dose activity change, negative = inhibition, hits mostly inhibitors; 1.2% of 410,000 active; calls by dose curve; tested in HEK293T cells; note: read-out not given here; potency is the fitted concentration of half-maximal effect; nearly all actives have a fitted effect of over 45% in size
TbPYK inhibitor: blocks Trypanosoma brucei pyruvate kinase | Q57TT1 | TbPYK enzyme, Kinase-Glo Plus ATP luminescence, 45 min | Potency, µM (doses to about 76.8 µM), for inactives: top-dose activity, negative = inhibition, usual class: inhibitors | 0.12% of 410,000 active | AID 624173; note: potency is the fitted concentration of half-maximal effect; nearly all actives have a fitted effect of over 50% in size
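Assay buffer: 50 mM TEA pH 7.2, 100 mM KCl, 10 mM MgCl2, 0.05% BSA, 0.01% Tween-20. Pyruvate kinase from T. brucei plus substrate met compound, then ADP (130 uM final). Luminescence was read post 45 min RT.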
RE007 growth inh: less growth of the S. pombe RE007 Vpr strain; 0.21% of 360,000 active; S. pombe RE007 Vpr strain, BacTiter-Glo ATP luminescence, 24 h; Potency, µM (series often up to 92.2 µM), without a hit: at the top dose activity change, negative = less growth, actives largely listed as inhibitors; AID 651644; active = well fitted falling curve with a large enough effect; inconclusive = small, poorly fitted or top-dose-only effect; inactive = no such curve, though single readings can be large or run the other way; note: potency is the fitted concentration of half-maximal effect; nearly all actives have a fitted effect of over 50% in size
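Fission yeast strain RE007, carrying one chromosomally integrated HIV-1 vpr copy, was seeded at OD 0.01 in PMG+AL medium with 23 nL pinned compound. After 24 h at 30 °C and 99% humidity, viability was read by BacTiter-Glo luminescence.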
HCMV antiviral: human cytomegalovirus inhibition; HFF cells, HCMV-luciferase reporter, 72 h; stronger effect = lower value; activity change, negative = inhibition, % at 57.5 µM; 4.5% of 410,000 active; AID 1259415; in the data active = activity change below about -60%; inconclusive = no clear call, values can overlap the other calls; inactive = above about -39%
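Compounds were evaluated in HFFs infected with an HCMV luciferase reporter virus (MOI 1 PFU/cell). Luciferase in lysates collected 72 h post infection served as the replication measure.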
Giardia FBPA inh: inhibitors of Giardia lamblia fructose-1,6-bisphosphate aldolase; A8B2U2; purified Giardia FBPA; Potency, µM (titrated, usually from 59.6 µM), inactives show at the top dose activity, negative = inhibition, most hits filed as inhibitors; 0.71% of 290,000 active; note: potency is the fitted concentration of half-maximal effect; nearly all actives have a fitted effect of over 55% in size
Target sequence (A8B2U2 whole entry, looked up): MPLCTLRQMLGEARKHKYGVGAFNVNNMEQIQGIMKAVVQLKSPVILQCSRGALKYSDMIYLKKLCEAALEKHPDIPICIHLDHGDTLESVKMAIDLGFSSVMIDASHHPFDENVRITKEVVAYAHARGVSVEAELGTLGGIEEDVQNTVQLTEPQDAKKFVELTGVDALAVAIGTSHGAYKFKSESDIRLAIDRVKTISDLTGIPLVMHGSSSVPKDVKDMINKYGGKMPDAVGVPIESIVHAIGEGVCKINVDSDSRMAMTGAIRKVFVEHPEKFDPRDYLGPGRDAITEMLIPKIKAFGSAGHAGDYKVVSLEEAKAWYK
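40 nM FBPA preincubated 10 min at RT with compound (up to 57.5 uM final), then substrate plus GAPDH/TPI/NAD/arsenate coupling and diaphorase/resazurin added. Fluorescence read after 20 min at RT, 525/598 nm.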
Sm TGR block: blocks Schistosoma mansoni thioredoxin glutathione reductase; AID 485364; purified TGR, DTNB reduction, TNB absorbance 405 nm; Potency, µM (series often up to 114 µM), inactives show top-dose activity change, negative = inhibition, usual class: inhibitors; Q962Y6; 3% of 360,000 active; note: potency is the fitted concentration of half-maximal effect; nearly all actives have a fitted effect of over 60% in size
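First, TGR (20 nM dispensed) and NADPH were mixed with compound. Second, a 15 min room-temperature incubation followed. Third, further NADPH and then DTNB were added to start the reaction. Finally, TNB absorbance was monitored kinetically.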
An asterisk follows results filed as active; ? = inconclusive; . = no result given; [ ] = dose if it differs, or a comment. Only some compounds are listed: those with a hit (about 7.7% of all), similar ones and a draw of the others. Unless noted, calls come from the whole dose curve; as a rule, active = well fitted curve in the direction sought with a large enough effect; inconclusive = small, poorly fitted or top-dose-only effect, or another doubt; inactive = no such curve, though single readings can be large; an effect the other way counts as inactive or inconclusive. % is set by controls: 0 for no effect and ±100 for the full control effect.

SMILES	FMDV antiviral	TbPYK inhibitor	RE007 growth inh	HCMV antiviral	Giardia FBPA inh	Sm TGR block
CS(=O)(=O)c1oc(-c2ccc(F)cc2)nc1S(=O)(=O)c1ccc(Cl)cc1	25µM*	5%	.	-96*	.	0.71µM*
COc1ccc(/C(N)=N/OC(=O)C2CCCCC2)cc1	8%	-8%	-3%	25	.	89µM*
CCc1nnc(NC(=O)c2ccc(Cl)c(S(=O)(=O)N3CCc4ccccc4C3)c2)s1	25µM*	-1%	-13%	?	4%	-2%
COc1ccc(-n2nnnc2S(=O)(=O)Cc2ccc(C(=O)O)cc2)cc1	28µM*	2%	1%	-18	12%	13µM*
CCc1nc(Nc2ccc(F)c(Cl)c2)c2c3c(sc2n1)CCCC3	-8%	0%	.	?	.	5%
O=C(Nc1ccccc1F)N1C[C@@H]2[C@H](c3ccccc31)[C@H](CO)N2C(=O)Nc1ccccc1	.	.	.	1	.	.
CN(C)c1ccc(CNS(=O)(=O)c2ccc3[nH]c4c(c3c2)CCCCC4)cc1	3%	-5%	.	-65*	.	0%
CCOC(=O)N/N=C1/C[C@@H](O)[C@@H](O)[C@@H]2[C@@H]3C(=O)N(C4CCCCC4)C(=O)[C@H]3CC[C@@H]12	.	.	.	.	2%[12.9 µM]	.
Cc1c(C(=O)OC2CCCC2)[nH]c2c1C(=O)CC(c1ccco1)C2 (configuration not stated)	?	-4%	-3%	-95*	2%	-34%
COc1ccc(Nc2c3c(nc4ccccc24)CCC3)cc1	?	5%	-9%	-94*	-2%	16%
Cc1ccc(C)c(S(=O)(=O)/N=C2\C=C(NS(=O)(=O)c3ccccc3)C(=O)c3ccccc32)c1	-11%	-1%	-8%	18	.	?
COc1cc(OC)cc(C(=O)Nc2nnc(SCC(=O)NCc3ccco3)s2)c1	100µM*	-4%	-4%	42	.	?
CC1CC(NC2=NCCS2)CC(C)(C)C1 (configuration not stated)	-23%	-1%	?	-66*	7%	0%
CC(C)Cn1c(SCc2cccc(F)c2)nc2ccsc2c1=O	-2%	6%	.	-8	.	2%
COc1ccc(-c2cc3nc(C)c(CCC(=O)NCc4ccccc4Cl)c(C)n3n2)c(OC)c1	-4%	5%	.	-3	.	-12%
Cc1cc(C)n(C(C)CC(=O)Nc2cccc(C(F)(F)F)c2)n1 (configuration not stated)	-11%	4%	.	-7	.	-7%
Cn1c(-c2ccccc2)c(C(=O)CCl)c2ccccc21	10µM*	-3%	-20%	-101*	-1%	6.3µM*
CCN(C(=O)Cn1c(=O)oc2cc(Cl)ccc21)c1cccc(C(F)(F)F)c1	0%	4%	.	0	.	7%
Cc1nc(N)nc(N)c1-c1ccc(Cl)c(Cl)c1	-23%	1%	0%	-98*	.	.
O=C(OC1C2CCC1C1CN(CCc3ccccc3)CC12)c1ccccc1 (configuration not stated)	?	1%	10%	-68*	-4%	-6%
NC(=O)c1nsc(C(=O)N(c2ccccc2)C(C(=O)NCC2CCCO2)c2cccs2)c1N (configuration not stated)	-20%	-2%	0%	-19	-9%	1%
Cc1cc(C)c(-c2n[nH]c3c2C(c2ccccc2F)N(Cc2ccco2)C3=O)c(O)c1 (configuration not stated)	-8%	-5%	.	-73*	.	-3%
COc1ccc(CN2CCC3(CC2)c2ccccc2[C@@H](NC(=O)c2ccco2)[C@@H]3OC)c(O)c1	-6%	.	.	.	.	.
COc1cccc(-c2ccc(O)c(CNCc3cccc4ccccc34)c2)n1	-5%	.	.	.	.	.
Cc1cc(NC(=O)N(C)CCc2c(C)nn(C)c2C)ccc1Br	12%	1%	.	15	.	-2%
Fc1cc(F)c(-c2nc3ccccc3nc2-c2ccccc2)c(F)c1	.	.	.	-12	.	.
Cc1cc(C)n(CCO)c(=O)n1	18%	6%	0%	30	-2%	18%
Cc1ccc(C2C3=C(CC(C)(C)CC3=O)NC3=C2C(=O)c2ccccc23)cc1 (configuration not stated)	-25%	-3%	1%	-65*	-15%	-24%
